Measured values taken from PubChem BioAssay (Tox21).
Several values for one entry are separate records, joined by “and”; a condition that tells them apart may be missing. Equal entries are not always repeated. Inconclusive results are not listed. Entries that show only a call come without a potency. Activity calls are given as the source filed them. Calls come from the whole dose curve; as a rule, active = well fitted inhibition curve with a large enough effect in the repeat runs; inconclusive = weak or mixed curves; inactive = flat fitted curve, though single readings scatter.

target: Luciferin 4-monooxygenase (Photinus pyralis) (UniProt P08659); assay: qHTS assay to identify small molecule inhibitors of firefly luciferase (AID 1224835); note: nearly all actives have a fitted effect of over 25% in size; conditions: purified P. pyralis luciferase, luminescence inhibition; series mostly up to 115 µM
Outline: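 Quantitative HTS format; KM concentrations of both substrates. Purified P. pyralis FLuc activity quantified from luminescence images.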
Potency is the fitted concentration of half-maximal effect.

Chain of Luciferin 4-monooxygenase (Photinus pyralis) (P08659 whole entry, looked up): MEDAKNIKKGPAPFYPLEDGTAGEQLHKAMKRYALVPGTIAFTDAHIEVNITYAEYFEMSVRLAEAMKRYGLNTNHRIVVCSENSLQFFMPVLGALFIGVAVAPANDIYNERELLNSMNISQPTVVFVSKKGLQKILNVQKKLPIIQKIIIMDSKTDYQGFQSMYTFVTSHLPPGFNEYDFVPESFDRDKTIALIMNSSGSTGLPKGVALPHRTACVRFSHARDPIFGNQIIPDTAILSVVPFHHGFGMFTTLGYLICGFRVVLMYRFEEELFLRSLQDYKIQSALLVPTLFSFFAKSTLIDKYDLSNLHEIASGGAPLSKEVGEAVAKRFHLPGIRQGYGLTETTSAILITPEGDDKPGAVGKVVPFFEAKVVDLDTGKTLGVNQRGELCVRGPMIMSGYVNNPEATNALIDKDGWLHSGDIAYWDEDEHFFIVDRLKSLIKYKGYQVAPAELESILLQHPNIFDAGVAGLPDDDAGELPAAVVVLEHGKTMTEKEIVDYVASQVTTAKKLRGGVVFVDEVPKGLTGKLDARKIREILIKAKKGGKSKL

Compound | Potency
CCCn1cc[n+](C)c1 | inactive
O=C(O)COc1ccc(Cl)cc1Cl | inactive
O=C(O)C(Cl)Cl | inactive
CCCCCC[n+]1ccccc1 | inactive
O=c1nc(O)n(Cl)c(=O)n1Cl | inactive
CCCCCCCCCCn1cc[n+](C)c1 | inactive
CCC[N+]1(C)CCCCC1 | inactive
COc1ccc(N)cc1 | inactive
CCCCn1cc[n+](C)c1C | inactive
Cc1cc(Cl)ccc1OCC(=O)O | inactive
CNC | inactive
Nc1ccc(-c2ccc(N)c(Cl)c2)cc1Cl | 35.8 µM (active) and 33.2 µM (active) and 12.6 µM (active)
CCCCCCn1cc[n+](C)c1 | inactive
O=C(O)c1nc(Cl)ccc1Cl | inactive
